The source made the active and inactive calls.
Key:
[1] = test system: Plasmodium falciparum Sir2 (PF13_0152, Sir2A); experiment: pfSir2 binders on small-molecule microarrays, primary screen, biochemical, small-molecule microarray, 635 nm fluorescence (AID 1098); conditions: small-molecule microarray binding, fluorescence 635 nm; higher = more signal;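 also: score merges spot fluorescence intensity with its signal-to-noise ratio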
[2] = small-molecule microarray binders of probe aDKK1, primary screen, biochemical, biotinylated probe, 635/667 nm fluorescence (AID 1099); conditions: higher = more signal;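 also: score merges 667nm spot fluorescence with signal to noise across triplicate slides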
[3] = small-molecule microarray binders of probe aCHRDL2, primary screen, biochemical, biotinylated probe, 635/667 nm fluorescence (AID 1100); conditions: higher = more signal
[4] = splicing luciferase reporter signal modulators, primary screen, spliceosome inhibition project, cell-based, HEK293, splice +/- reporter (AID 1101); conditions: luminescence, 24 h, higher = more signal, called active from +8 up or from −8 down;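 also: HEK293 cells carrying a splicing-competent luciferase reporter gene; test concentration not given here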
[5] = target: Fibroblast growth factor 10 (Homo sapiens) (UniProt O15520); experiment: FGF10 binders on small-molecule microarrays, primary screen, biochemical, small-molecule microarray, 635 nm fluorescence (AID 1102); conditions: FGF10 binding, fluorescence 635 nm, higher = more signal
[6] = test system: glycogen synthase kinase-3 (GSK3A per assay name; protocol says GSK3B); experiment: GSK3 binders on small-molecule microarrays, primary screen, biochemical, small-molecule microarray, 635 nm fluorescence, GSK3A (AID 1103); conditions: small-molecule microarray binding, fluorescence 635 nm; higher = more signal; also: the record names both GSK3A and GSK3B
[7] = target: Epidermal growth factor receptor (Homo sapiens) (UniProt P00533); experiment: EGFR binders on small-molecule microarrays, primary screen, biochemical, small-molecule microarray, 635 nm fluorescence (AID 1104); conditions: EGFR binding, higher = more signal;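 also: score merges 667 nm emission intensity with spot signal to noise over triplicate slides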
[8] = target: Follistatin-related protein 3 (Homo sapiens) (UniProt O95633); experiment: FSTL3 binders on small-molecule microarrays, primary screen, biochemical, small-molecule microarray, 635 nm fluorescence (AID 1105); conditions: FSTL3 binding, higher = more signal;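 also: score merges emission near 667 nm and signal to noise per printed spot across three slides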
[9] = target: Dickkopf-related protein 1 (Homo sapiens) (UniProt O94907); experiment: DKK1 binders on small-molecule microarrays, primary screen, biochemical, small-molecule microarray, 635 nm fluorescence scan (AID 1106); conditions: DKK1 binding, higher = more signal;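 also: score merges emission near 667 nm with signal to noise over three replicate slides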
[10] = test system: Inhibin beta A chain (activin A); experiment: INHBA (activin A) binders on microarrays, primary screen, biochemical, small-molecule microarray, 635 nm fluorescence scan (AID 1107); conditions: small-molecule microarray binding, higher = more signal;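 also: mouse activin A protein probed at 4.33 µg/mL on printed slides; score merges bound-protein fluorescence near 667 nm with spot signal-to-noise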
[11] = test system: Human papillomavirus type 1a protein E7 (residues 44-93); experiment: HPV1a E7 fragment binders on microarrays, primary screen, biochemical, small-molecule microarray, residues 44-93, 635 nm fluorescence (AID 1108); conditions: small-molecule microarray binding, fluorescence 635 nm; higher = more signal;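 also: E7 fragment applied at 1 µg/mL in TBST for 1 h at 4 C; score combines spot fluorescence with its signal to noise ratio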
[12] = modulators of HCV replicon luciferase signal, primary screen, HCV replication inhibitor project, Huh7 cells, luciferase reporter (AID 1109); conditions: 48 h, higher = more signal;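 also: huh7 hepatoma cells harbouring a luciferase neomycin HCV replicon reporter; luciferase luminescence as measure of HCV replicon replication; test concentration not given here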
[13] = target: Left-right determination factor 2 (Homo sapiens) (UniProt O00292); experiment: LEFTY2 binders on small-molecule microarrays, primary screen, biochemical, small-molecule microarray, 635 nm fluorescence scan (AID 1110); conditions: LEFTY2 binding, higher = more signal
[14] = target: Calmodulin-1 (Homo sapiens) (UniProt P0DP23); experiment: CALM1 binders on microarrays, EGTA buffer, profiling panel, biochemical, small-molecule microarray, Cy5-labelled CALM1 (AID 1111); conditions: Cy5-CALM1 binding fluorescence, higher = more signal;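 also: labelled calmodulin applied in Tris saline Tween buffer holding calcium plus EGTA and DTT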
[15] = target: Calmodulin-1 (Homo sapiens) (UniProt P0DP23); experiment: calcium-bound CALM1 binders on microarrays, profiling panel, artefact control for SMM control-protein annotation, biochemical, small-molecule microarray, Cy5-labelled CALM1, plus calcium (AID 1112); conditions: Cy5-CALM1 binding fluorescence, higher = more signal;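 also: score merges spot fluorescence with signal to noise from triplicate slides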
[16] = small-molecule microarray binders of probe aWnt5a, primary screen, biochemical, biotinylated probe, 635/667 nm fluorescence (AID 1113); conditions: higher = more signal;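 also: score merges 667 nm fluorescence intensity with signal-to-noise per printed feature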
[17] = small-molecule microarray binders of probe aShh, primary screen, biochemical, biotinylated probe, 635/667 nm fluorescence (AID 1114); conditions: higher = more signal;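 also: probe is biotin-labelled aShh protein from a stem cell growth factor screen; measures binding of labelled protein to compounds printed on the slide; score merges feature fluorescence at 667 nm with signal-to-noise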
[18] = small-molecule microarray binders of probe aNog, primary screen, biochemical, biotinylated probe, 635/667 nm fluorescence (AID 1115); conditions: higher = more signal;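 also: probe is biotinylated aNog protein used at 0.15 µg/mL for 1 h at 4 C; z-score combines 667 nm fluorescence of each spot with its signal to noise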
[19] = target: Torsin-1A-interacting protein 1 (Homo sapiens) (UniProt Q5JTV8); experiment: LAP1 binders from COS7 cell lysate, primary screen, small-molecule microarray, 635/667 nm fluorescence (AID 1116); conditions: COS7-hLAP1 lysate binding, 635 nm fluorescence, higher = more signal
[20] = target: Alpha-bungarotoxin (Bungarus multicinctus) (UniProt P60615); experiment: alpha-bungarotoxin binders on microarray, profiling panel, artefact control for SMM control protein annotation, biochemical, small-molecule microarray, Alexa647 label, 635/667 nm fluorescence (AID 1117); conditions: alpha-BTX-A647 binding fluorescence, higher = more signal
Alpha-bungarotoxin (Bungarus multicinctus), sequence (P60615 whole entry, looked up): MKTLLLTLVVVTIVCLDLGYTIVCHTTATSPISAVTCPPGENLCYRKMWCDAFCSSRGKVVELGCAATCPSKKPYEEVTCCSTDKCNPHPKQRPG

Left-right determination factor 2 (Homo sapiens), sequence (O00292 whole entry, looked up): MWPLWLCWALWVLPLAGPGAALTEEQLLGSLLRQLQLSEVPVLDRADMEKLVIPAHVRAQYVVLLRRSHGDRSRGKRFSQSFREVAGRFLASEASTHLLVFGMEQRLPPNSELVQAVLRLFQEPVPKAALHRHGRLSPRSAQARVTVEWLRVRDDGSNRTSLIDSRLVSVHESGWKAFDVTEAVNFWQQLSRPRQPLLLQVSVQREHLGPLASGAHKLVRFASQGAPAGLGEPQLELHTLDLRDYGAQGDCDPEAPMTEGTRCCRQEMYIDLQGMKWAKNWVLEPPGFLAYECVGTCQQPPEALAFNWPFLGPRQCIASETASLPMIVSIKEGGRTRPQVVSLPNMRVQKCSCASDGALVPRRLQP
Dickkopf-related protein 1 (Homo sapiens), sequence (O94907 whole entry, looked up): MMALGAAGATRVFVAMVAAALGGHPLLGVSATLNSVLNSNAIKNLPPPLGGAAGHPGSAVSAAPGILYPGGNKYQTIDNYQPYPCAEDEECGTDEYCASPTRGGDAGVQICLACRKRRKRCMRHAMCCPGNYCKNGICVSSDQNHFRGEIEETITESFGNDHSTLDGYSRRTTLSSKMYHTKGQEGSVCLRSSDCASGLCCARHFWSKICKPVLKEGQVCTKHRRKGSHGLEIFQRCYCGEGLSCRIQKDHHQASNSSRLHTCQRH
Torsin-1A-interacting protein 1 (Homo sapiens), sequence (Q5JTV8 whole entry, looked up): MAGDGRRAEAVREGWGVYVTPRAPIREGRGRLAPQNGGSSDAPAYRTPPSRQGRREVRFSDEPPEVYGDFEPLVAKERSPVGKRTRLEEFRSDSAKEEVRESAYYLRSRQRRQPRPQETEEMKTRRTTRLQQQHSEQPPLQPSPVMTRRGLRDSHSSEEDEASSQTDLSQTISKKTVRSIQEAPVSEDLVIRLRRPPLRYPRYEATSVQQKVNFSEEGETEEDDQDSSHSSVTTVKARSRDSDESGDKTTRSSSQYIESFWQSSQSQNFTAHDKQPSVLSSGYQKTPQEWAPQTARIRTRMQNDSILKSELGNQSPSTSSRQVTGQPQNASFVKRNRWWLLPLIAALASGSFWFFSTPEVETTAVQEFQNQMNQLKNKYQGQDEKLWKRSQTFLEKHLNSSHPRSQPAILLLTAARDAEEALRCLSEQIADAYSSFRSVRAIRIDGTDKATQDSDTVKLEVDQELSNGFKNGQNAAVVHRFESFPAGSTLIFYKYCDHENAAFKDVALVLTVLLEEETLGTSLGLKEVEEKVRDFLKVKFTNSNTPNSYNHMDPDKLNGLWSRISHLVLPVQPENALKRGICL
Follistatin-related protein 3 (Homo sapiens), sequence (O95633 whole entry, looked up): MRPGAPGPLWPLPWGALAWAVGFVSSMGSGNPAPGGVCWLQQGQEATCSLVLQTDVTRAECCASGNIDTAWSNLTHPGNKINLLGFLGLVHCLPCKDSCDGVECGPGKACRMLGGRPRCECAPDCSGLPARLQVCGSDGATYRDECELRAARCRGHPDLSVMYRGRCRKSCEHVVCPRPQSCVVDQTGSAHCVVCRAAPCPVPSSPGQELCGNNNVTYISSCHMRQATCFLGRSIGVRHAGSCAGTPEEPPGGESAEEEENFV
Epidermal growth factor receptor (Homo sapiens), sequence (P00533 whole entry, looked up): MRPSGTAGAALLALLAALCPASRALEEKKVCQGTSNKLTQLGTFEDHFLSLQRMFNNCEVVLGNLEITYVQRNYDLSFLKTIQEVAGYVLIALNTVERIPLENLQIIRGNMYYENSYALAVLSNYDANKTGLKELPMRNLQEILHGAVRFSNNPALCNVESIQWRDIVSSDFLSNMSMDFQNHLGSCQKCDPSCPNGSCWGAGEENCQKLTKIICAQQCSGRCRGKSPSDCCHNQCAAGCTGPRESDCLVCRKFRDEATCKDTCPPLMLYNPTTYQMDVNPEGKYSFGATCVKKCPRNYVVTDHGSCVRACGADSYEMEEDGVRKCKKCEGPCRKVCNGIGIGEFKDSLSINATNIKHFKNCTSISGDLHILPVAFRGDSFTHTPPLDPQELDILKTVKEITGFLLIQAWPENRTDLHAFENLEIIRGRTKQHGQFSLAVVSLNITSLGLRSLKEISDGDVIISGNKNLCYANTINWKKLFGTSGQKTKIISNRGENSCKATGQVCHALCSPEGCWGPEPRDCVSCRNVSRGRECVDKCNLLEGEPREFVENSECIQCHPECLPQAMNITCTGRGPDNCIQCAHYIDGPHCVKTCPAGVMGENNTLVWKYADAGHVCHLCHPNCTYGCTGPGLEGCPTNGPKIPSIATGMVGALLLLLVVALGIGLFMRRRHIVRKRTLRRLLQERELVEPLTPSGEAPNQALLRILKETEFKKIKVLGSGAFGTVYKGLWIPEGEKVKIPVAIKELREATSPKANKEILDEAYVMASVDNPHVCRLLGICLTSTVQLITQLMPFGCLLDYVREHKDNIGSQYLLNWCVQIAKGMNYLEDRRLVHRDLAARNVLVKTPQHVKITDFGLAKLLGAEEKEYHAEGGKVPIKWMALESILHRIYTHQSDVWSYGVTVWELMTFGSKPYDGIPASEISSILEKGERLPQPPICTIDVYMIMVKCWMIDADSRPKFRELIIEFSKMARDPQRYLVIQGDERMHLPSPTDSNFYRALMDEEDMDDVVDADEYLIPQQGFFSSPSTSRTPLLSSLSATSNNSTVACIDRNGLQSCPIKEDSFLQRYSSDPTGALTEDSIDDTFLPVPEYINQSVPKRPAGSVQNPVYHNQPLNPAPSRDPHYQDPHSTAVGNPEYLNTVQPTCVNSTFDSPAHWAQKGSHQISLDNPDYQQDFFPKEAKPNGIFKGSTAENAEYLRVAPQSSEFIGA
Fibroblast growth factor 10 (Homo sapiens), sequence (O15520 whole entry, looked up): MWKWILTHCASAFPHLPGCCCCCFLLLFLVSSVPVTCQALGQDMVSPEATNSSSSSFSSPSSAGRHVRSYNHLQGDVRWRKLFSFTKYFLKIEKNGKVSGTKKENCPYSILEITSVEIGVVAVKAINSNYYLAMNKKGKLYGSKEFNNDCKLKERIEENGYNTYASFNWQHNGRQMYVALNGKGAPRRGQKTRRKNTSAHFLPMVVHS

SMILES	composite z-score [1]	composite z-score [2]	composite z-score [3]	z-score [4]	composite z-score [5]	composite z-score [6]	composite z-score [7]	composite z-score [8]	composite z-score [9]	composite z-score [10]	composite z-score [11]	z-score [12]	composite z-score [13]	composite z-score [14]	composite z-score [15]	composite z-score [16]	composite z-score [17]	composite z-score [18]	composite z-score [19]	composite z-score [20]
CON=C(C)CCN1CCCc2nc(C)c(C)cc21	0.858	-0.117	-0.429	0.205 (inactive)	0.423	0.897	0.695	0.68	0.847	0.912	0.365	0.115	0.685	-0.209	-1.02	-0.0405	0.151	0.177	0.501	0.0599
CCCNC(=O)OC[C@H]1O[C@H](CCON=C2c3cc(OC)ccc3O[C@H](c3cccc(OC)c3)[C@H]2O)C=C[C@@H]1Oc1ccc(OC)cc1	0.204	0.0079	-0.0136	-0.553 (inactive)	0.744	0.21	0.474	0.54	0.273	-0.479	0.523	-3.02	0.322	0.571	0.0967	-0.187	-0.0035	-0.239	1.28	1.2
CO[C@@H]1COC(=O)[C@H](CCSC)NC(=O)CC=C[C@@H](C)COC(=O)[C@@H]2CCCN2C(=O)CC=C[C@H]1C	0.275	-0.337	-0.584	-0.595 (inactive)	0.779	0.745	0.898	0.909	1.01	0.4	-0.427	-0.522	0.857	-0.776	-1.36	-0.0276	0.0278	-0.036	0.771	-0.245
CO[C@H]1COC(=O)[C@H](C)COC(=O)[C@H](C)NC(=O)CC=C[C@H]1C	0.378	-0.579	-1.42	0.0547 (inactive)	1.07	1.24	1.54	1.51	1.28	0.843	0.429	-0.935	0.945	-0.891	-1.85	-0.154	0.0121	-0.41	0.143	-0.369
COc1ccc(COC(=O)NN=C2C[C@@H](O)[C@@H](O)[C@@H]3[C@@H]4C(=O)N(C5CCCCC5)C(=O)[C@@H]4CC[C@@H]23)cc1	-0.123	0.202	1.38	0.299 (inactive)	-0.28	-0.145	-0.583	-0.248	-0.88	0.105	0.14	-1.76	0.0141	-0.53	-0.811	-0.0529	-0.0769	-0.261	-0.011	0.229
CON=C[C@@H](OC)[C@H](C)C=CCC(=O)OC	-0.387	-0.171	-0.165	-0.165 (inactive)	-0.135	-0.115	0.327	-0.23	-0.067	0.892	-1.72	-0.337	0.262	-0.491	-0.476	-0.0573	0.0952	-0.296	0.447	-0.023
CC(C)[C@@H](OCc1ccccc1)[C@H](C)C=NOC[C@@H](O)[C@H]1O[C@@H]2OC(C)(C)O[C@@H]2[C@H]1O	0.635	-0.0784	-0.609	-0.262 (inactive)	0.355	0.151	0.677	0.628	0.254	-0.519	0.436	-1.75	0.413	0.178	-0.606	-0.15	-0.634	0.848	0.145	0.278
C=CC[C@@H]1C=C[C@H](Oc2ccc(C)cc2)[C@@H](COC(=O)NCc2cccc3ccccc23)O1	0.45	-0.129	0.0944	-0.566 (inactive)	0.575	-0.224	-0.156	0.201	0.142	1.03	0.286	-2.78	0.129	-0.716	-0.547	-0.0271	-0.0793	-0.0496	0.0431	-0.212
COc1ccc(COC(=O)NN=C2C[C@@H](O)[C@@H](O)[C@@H]3[C@@H]4C(=O)N(C(C)(C)C)C(=O)[C@@H]4CC[C@@H]23)cc1	0.182	-0.163	-0.64	0.992 (inactive)	0.189	0.787	0.314	0.967	1.16	-0.105	0.653	-0.828	1.27	1.19	-0.306	-0.0566	-0.0626	0.0498	0.207	0.751
CO[C@@H](C1CCCCC1)[C@@H](C)[C@H](OCc1cccc(Br)c1)[C@@H](C)CO	-0.317	-0.359	-0.426	0.899 (inactive)	0.512	-0.314	0.823	0.171	0.385	0.247	-0.18	-1.88	0.481	-0.434	0.318	-0.139	-0.0709	0.0649	0.0682	-0.378
COC(=O)CC=C[C@@H](C)[C@@H](C=NOC(C)CN1CCCc2nc(C)c(C)cc21)NS(=O)(=O)c1ccc(C)cc1 (stereo not given in full)	0.268	0.219	-0.296	0.218 (inactive)	0.65	0.793	0.568	1.01	0.829	0.932	1.09	-1.05	0.817	-0.481	-0.56	-0.0758	0.213	-0.0172	0.232	-0.0193

Source: PubChem BioAssay
